Assay results taken from the supplement of paper PMC12636033.
± gives the standard deviation of the averaged measurements. The full ranking holds about 33,000 sequences; the median of “E-score (rank enrichment, -0.5 to 0.5)” is about -0.0043, and the highest 2% start at about 0.24. The sample holds the highest values, similar sequences and a random draw of the others, so the mix is not that of the screen.

system: 2Sp-muMax20 (muMax20 with two 2,6-bis(methyl)pyridine Cys staples); assay: PBM 8-mer E-score (E-score (rank enrichment, -0.5 to 0.5)); higher = stronger preferential binding
Description: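 Protein binding microarray (universal PBM chip covering all 10-mers in fixed probe flanks) with chemically synthesized human Max(13-93) bHLH-LZ analogs (not full-length Max) bearing noncanonical residues (hArg, Tha, Aib, Nle at 65) and aromatic Cys staples. Read-out per 8-mer (and its reverse complement): E-score (rank-based enrichment, -0.5 to 0.5) and Z-score of median probe intensity.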

| Sequence | PBM 8-mer E-score |
| --- | --- |
| ATATGGGA | 0.136 ± 0.11 |
| ATATCCCG | 0.0776 ± 0.056 |
| GCAGATCC | -0.0702 ± 0.063 |
| GCTTATTA | 0.172 ± 0.037 |
| AAATAACG | 0.289 ± 0.022 |
| ACCTTTGG | -0.277 ± 0.058 |
| AAAATGCT | 0.263 ± 0.0092 |
| ACTTTATA | 0.192 ± 0.053 |
| ACATGTCG | 0.164 ± 0.071 |
| AATGCGTC | -0.0127 ± 0.03 |
| ATCCAGGC | -0.01 ± 0.042 |
| ATAGCATG | 0.258 ± 0.037 |
| ATGACTTA | 0.0917 ± 0.049 |
| CTCACGCA | 0.12 ± 0.049 |
| CCATCGAA | -0.00649 ± 0.052 |
| AAAAATTA | 0.116 ± 0.052 |
| ACCCACGC | 0.138 ± 0.023 |
| CACAGGGC | -0.258 ± 0.027 |
| CATGTTGA | 0.244 ± 0.023 |
| AGGACAAT | 0.0666 ± 0.068 |
| AGGTGGAT | -0.1057 ± 0.00054 |
| TATAAAAA | 0.307 ± 0.015 |
| AGATACCA | 0.171 ± 0.03 |

| Sequence | PBM 8-mer E-score |
| --- | --- |
| CGTATACG | 0.279 ± 0.086 |
| AAACTGGC | -0.0533 ± 0.0029 |
| ACAGATGT | 0.0497 ± 0.021 |
| ATCACTTG | 0.101 ± 0.072 |
| CCCCACGC | 0.095 ± 0.036 |
| AGGTGGGA | 0.0626 ± 0.1 |
| AATCACAG | -0.0564 ± 0.011 |
| CGCGCGTA | 0.176 ± 0.021 |
| ACCACGTG | 0.436 ± 0.012 |
| CTCGTTAC | 0.0748 ± 0.13 |
| CCCACGCG | 0.231 ± 0.014 |
| CTGGGTGA | -0.0861 ± 0.036 |
| GACGACTA | 0.138 ± 0.051 |
| ATTGATTA | 0.124 ± 0.078 |
| ACACACTA | 0.158 ± 0.0088 |
| ACAATACC | 0.273 ± 0.015 |
| CACATATA | 0.328 ± 0.021 |
| ACACAATG | 0.122 ± 0.025 |
| ATAGCCGA | -0.00055 ± 0.0078 |
| CCTACTAG | 0.107 ± 0.023 |
| ACCATGTA | 0.0783 ± 0.049 |
| CATGTTAG | 0.111 ± 0.049 |
| ATAACAAC | 0.0625 ± 0.012 |

| Sequence | PBM 8-mer E-score |
| --- | --- |
| CAAAACTA | 0.103 ± 0.013 |
| GAAATCAC | 0.142 ± 0.072 |
| TATGTGAA | 0.308 ± 0.017 |
| AAAAGCTA | 0.141 ± 0.049 |
| CACATTAG | 0.00777 ± 0.035 |
| ACACATGA | 0.0699 ± 0.082 |
| ATATTTAC | 0.159 ± 0.032 |
| GAATCCAA | 0.132 ± 0.0084 |
| TACGCTAA | 0.218 ± 0.0075 |
| CCACAGCA | 0.0663 ± 0.031 |
| CAAAGCTG | 0.0649 ± 0.017 |
| AAATGTAC | 0.296 ± 0.052 |
| ACAACACG | 0.185 ± 0.037 |
| GAAAAGGC | 0.308 ± 0.013 |
| ATTAACGA | 0.0547 ± 0.19 |
| CTTGCGCC | -0.148 ± 0.036 |
| CCCACCCA | 0.364 ± 0.023 |
| ATCACGCG | 0.247 ± 0.015 |
| ATAAATTG | 0.106 ± 0.026 |
| GCTATGCC | -0.00318 ± 0.017 |
| CCATATGG | 0.295 ± 0.008 |
| AAAGTATT | 0.223 ± 0.0032 |
| AGATATAT | 0.252 ± 0.043 |

| Sequence | PBM 8-mer E-score |
| --- | --- |
| CGTACGAA | 0.19 ± 0.0087 |
| GCGGCGTA | 0.0259 ± 0.057 |
| TTATTGAA | 0.3 ± 0.049 |
| TACCAACA | 0.163 ± 0.027 |
| TACAAGAA | 0.213 ± 0.018 |
| CAATTATA | 0.176 ± 0.028 |
| TAATATGA | 0.135 ± 0.072 |
| GAGTGCGC | -0.0296 ± 0.0031 |
| GATTAATC | -0.0645 ± 0.077 |
| AGGCTCAC | -0.168 ± 0.071 |
| CATATACG | 0.0657 ± 0.013 |
| ACCTCACG | -0.0339 ± 0.093 |
| AATATAAA | 0.245 ± 0.03 |
| GGACGTGA | -0.181 ± 0.05 |
| GTGTACTA | 0.0822 ± 0.031 |
| GGTGTTGA | 0.0564 ± 0.02 |
| CTGTTAAC | 0.0735 ± 0.0019 |
| CTCTCAGA | -0.148 ± 0.12 |
| TACATGTA | 0.265 ± 0.051 |
| GATCAGAA | -0.0464 ± 0.015 |
| CACGTGGA | 0.398 ± 0.033 |
| CCAACTCA | -0.0281 ± 0.11 |
| AAGCATGC | 0.309 ± 0.047 |

| Sequence | PBM 8-mer E-score |
| --- | --- |
| AACATAGG | 0.0986 ± 0.084 |
| GCATCCAC | 0.0775 ± 0.049 |
| TACTGCTA | 0.126 ± 0.038 |
| CTACCATC | -0.168 ± 0.094 |
| GCCATGTA | 0.0368 ± 0.0029 |
| ACATGCAC | 0.0958 ± 0.01 |
| CCCATGCG | 0.0929 ± 0.051 |
| GGCAGTAC | 0.105 ± 0.086 |
| CGTCCGCA | -0.0773 ± 0.074 |
| CACGTGTC | 0.377 ± 0.036 |
| ATCCAGTG | -0.0872 ± 0.065 |
| CATAGTAA | 0.159 ± 0.099 |
| AAAATGCA | 0.145 ± 0.012 |
| CCGAGCCG | -0.298 ± 0.03 |
| GCACGCGC | 0.331 ± 0.018 |
| CCTGTATA | 0.0769 ± 0.072 |
| ATCGTAAG | -0.0242 ± 0.048 |
| CTTCGGAA | -0.0272 ± 0.017 |
| AACGCGTA | -0.0641 ± 0.026 |
